# Assay results: the supplement of paper PMC13380429
# Where a name gives a salt, the structure may show the parent alone.
# Tested on: Vero E6 infected with SARS-CoV-2
# Assay: inhibition of SARS-CoV-2 cytopathic effect; higher = more antiviral protection, active = above 15
# Settings: 833.33 nM; 48 h
row,Compound,inhibition of SARS-CoV-2 cytopathic effect
1,CS(=O)(=O)c1ccc(Cn2c3c(c4cc(F)cc(F)c42)CCCC3CC(=O)O)cc1 (stereo not given),1.36% (inactive)
2,COc1ccc(CC(C)NCC(O)c2ccc(O)c(NC=O)c2)cc1 (stereo not given) [formoterol],0.54% (inactive)
3,Brc1ccc(NC2C3CC4CC(C3)CC2C4)cc1 (stereo not given) [bromantan],0.76% (inactive)
4,O=[N+]([O-])c1cc(Cl)ccc1S(=O)(=O)N1CCN(Cc2ccccc2)CC1,3.68% (inactive)
5,c1cc(Nc2cc(C3CC3)n[nH]2)nc(Nc2ccc3[nH]cnc3c2)n1,-0.79% (inactive)
6,Oc1cc2c(cc1O)[C@@H]1c3ccc(O)c(O)c3OC[C@]1(O)C2 [hematoxylin],0.52% (inactive)
7,C=CC1=C(C)C2=CC3=NC(=C(CC(=O)O)C4=NC(=C(C)C4=C(O)O)C=c4[nH]c(c(C)c4CC)=CC1=N2)C(CCC(=O)O)C3C (stereo not given) [chlorophyllin],-4.38% (inactive)
8,CC(C)COc1ccc(CNC(=O)N(Cc2ccc(F)cc2)C2CCN(C)CC2)cc1 [pimavanserin],-0.47% (inactive)
9,CCCCc1ccc(O)cc1O [rucinol],-0.13% (inactive)
10,CC(C)(N)CC12CC3CC(CC(C3)C1)C2 [somantadine],-1.44% (inactive)
11,O=C1CN(/N=C/c2ccc([N+](=O)[O-])o2)C(=O)N1 [nitrofurantoin],0.55% (inactive)
12,Cc1c(CC(C)(C)C(=O)O)n(Cc2ccc(Cl)cc2)c2ccc(F)cc12,3.57% (inactive)
13,C[C@@H]1[C@H](O)[C@@H](C)/C=C/C=C/C=C/C=C/C=C/C=C/C=C/[C@H](O[C@@H]2O[C@H](C)[C@@H](O)[C@H](N)[C@@H]2O)C[C@@H]2O[C@](O)(C[C@@H](O)C[C@@H](O)[C@H](O)CC[C@@H](O)C[C@@H](O)CC(=O)O[C@H]1C)C[C@H](O)[C@H]2C(=O)O [amphotericin-b],-0.45% (inactive)
14,C[C@]1(O)C[C@@H](c2nc(-c3ccc4ccc(-c5ccccc5)nc4c3)c3c(N)nccn32)C1 [linsitinib],0.58% (inactive)
15,CC/C(=C(/CC)c1ccc(OP(=O)(O)O)cc1)c1ccc(OP(=O)(O)O)cc1 [fosfestrol],0.3% (inactive)
16,C=C[C@@](C)(/C=C/c1ccc(O)cc1)CCC=C(C)C [bakuchiol],0.59% (inactive)
17,CC(C)[N+](C)(CCC(C(N)=O)(c1ccccc1)c1ccccc1)C(C)C [isopropamide-iodide],1.52% (inactive)
18,CN(C)CCc1c[nH]c2ccc(Cn3cncn3)cc12 [rizatriptan],-0.7% (inactive)
19,Cc1cc(Nc2ncc(Cl)c(Nc3ccccc3S(=O)(=O)C(C)C)n2)c(OC(C)C)cc1C1CCNCC1 [ceritinib],-2.36% (inactive)
20,CCCCCCCCCC(=O)OCCN1CCN(CCCN2c3ccccc3Sc3ccc(C(F)(F)F)cc32)CC1 [fluphenazine-decanoate],-10.3% (inactive)

row,Compound,inhibition of SARS-CoV-2 cytopathic effect
1,Clc1ccc2c(NCCNc3ccnc4cc(Cl)ccc34)ccnc2c1,0.16% (inactive)
2,CC(O)(C(=O)Nc1ccc(S(=O)(=O)c2ccccc2)cc1)C(F)(F)F (stereo not given),-0.08% (inactive)
3,Cn1c(=O)c2c(ncn2CC2OCCO2)n(C)c1=O [doxofylline],-1.59% (inactive)
4,CN1C[C@@H]2CN(c3ccc(-c4ccccc4)nn3)C[C@@H]2C1,0.54% (inactive)
5,CSCC1CN(/N=C/c2ccc([N+](=O)[O-])o2)C(=O)O1 (stereo not given) [inimur],1.93% (inactive)
6,NCCCC[C@H](NC(=O)[C@@H]1CCCN1C(=O)[C@@H]1CSSC[C@H](N)C(=O)N[C@@H](Cc2ccc(O)cc2)C(=O)N[C@@H](Cc2ccccc2)C(=O)N[C@@H](CCC(N)=O)C(=O)N[C@@H](CC(N)=O)C(=O)N1)C(=O)NCC(N)=O [lypressin],1.65% (inactive)
7,CCCCC/C=C\C/C=C\CCCCCCCC(=O)NCCCC(=O)O [GABA-linoleamide],-0.22% (inactive)
8,CCCCCCCCCCOc1cc2c(O)c(C(=O)OCC)cnc2cc1OCC [decoquinate],-0.59% (inactive)
9,NC(=O)c1nc(F)cnc1O [favipiravir],0.84% (inactive)
10,Cc1ncc(COP(=O)([O-])[O-])c(CN(CCN(CC(=O)O)Cc2c(COP(=O)([O-])O)cnc(C)c2O)CC(=O)O)c1O.[Mn].[Na+].[Na+].[Na+] [Mangafodipir (trisodium)],-1.43% (inactive)
11,O=C(c1ccc(F)cc1)C1CCN(CCn2c(=O)[nH]c3ccccc3c2=O)CC1 [ketanserin],2% (inactive)
12,Cc1ccc(Cl)c(OCC(O)CNC(C)(C)C)c1 (stereo not given) [bupranolol],-1.98% (inactive)
13,Cc1c(Cl)cccc1S(=O)(=O)Nc1nc(CC(=O)N2CCN(C)CC2)cs1,3.23% (inactive)
14,C[C@@H](O)[C@H]1C(=O)N2C(C(=O)[O-])=C(SC3Cn4cnc[n+]4C3)[C@H](C)[C@H]12 (stereo not given in full) [biapenem],0.63% (inactive)
15,O=S(=O)(/N=C/c1c(O)ccc2ccccc12)c1cccs1,1.88% (inactive)
16,O=C(CCCCCCC(=O)Nc1cccnc1)NO [pyroxamide],-1.43% (inactive)
17,CCOC(=O)[C@@H](N)Cc1ccc(-c2cc(O[C@H](c3ccc(Cl)cc3-n3ccc(C)n3)C(F)(F)F)nc(N)n2)cc1 [telotristat-ethyl],4.77% (inactive)
18,CC(NCCC(c1ccccc1)c1ccccc1)c1ccccc1 (stereo not given) [fendiline],-4.72% (inactive)
19,Nc1ncc(Cc2ccc(Br)cc2)s1,2.26% (inactive)
20,CO/N=C(\C(=O)N[C@@H]1C(=O)N2C(C(=O)O)=C(Cn3ccc(=N)n3CCO)CS[C@H]12)c1csc(N)n1 [Cefoselis sulfate],-1.56% (inactive)
